High-throughput results from PubChem BioAssay.
Hits are enriched below; roughly 1% of the tested compounds scored in any of these assays.
TrxR1 substrate = qHTS Assay for Substrates of Mammalian Selenoprotein Thioredoxin Reductase 1 (TrxR1): qHTS; Potency, µM (titrated, usually from 114 µM), without a hit: at the highest dose activity change, negative = substrate turnover; purified TrxR1 substrate turnover, NADPH consumption readout; actives 0.01% (n = 390,000); Thioredoxin reductase 1, cytoplasmic (Rattus norvegicus), O89049; note: nearly all actives have a fitted effect of over 50% in size
Target sequence (O89049 whole entry, looked up): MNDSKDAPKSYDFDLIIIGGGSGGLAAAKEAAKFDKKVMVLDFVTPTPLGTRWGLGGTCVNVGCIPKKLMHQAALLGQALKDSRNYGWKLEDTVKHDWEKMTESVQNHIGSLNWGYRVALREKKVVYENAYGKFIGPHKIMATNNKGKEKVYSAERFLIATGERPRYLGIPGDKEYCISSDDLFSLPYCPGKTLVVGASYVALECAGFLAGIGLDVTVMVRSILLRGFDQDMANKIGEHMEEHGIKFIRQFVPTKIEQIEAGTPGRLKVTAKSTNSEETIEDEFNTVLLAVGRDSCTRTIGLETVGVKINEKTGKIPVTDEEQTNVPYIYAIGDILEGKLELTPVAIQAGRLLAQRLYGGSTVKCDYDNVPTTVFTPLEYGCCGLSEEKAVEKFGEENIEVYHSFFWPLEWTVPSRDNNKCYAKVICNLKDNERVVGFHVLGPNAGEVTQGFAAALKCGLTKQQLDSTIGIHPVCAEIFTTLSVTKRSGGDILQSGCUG
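Rat TrxR1, dispensed at 90 nM, was prereduced with 400 uM NADPH (final) for 5 min at ~22 deg C, then incubated with compound 15 min before 400 uM selenite. A first-read NADPH fluorescence drop versus no-compound background flagged substrates.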
USP2a block = qHTS Assay for Inhibitors of Ubiquitin-specific Protease USP2a Using CHOP2 as the Reporter | USP2 core, Ub-CHOP2 coupled fluorogenic reporter, 485/531 | AID 463254, 2010 | Ubiquitin carboxyl-terminal hydrolase 2 (Homo sapiens), O75604 | Potency, µM (series often up to 38.3 µM), for the others: at the highest dose activity change, negative = inhibition, usual class: inhibitors | actives 0.01% (n = 330,000);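 note: plate controls were DMSO wells for no effect and full inhibition by NEM control for full effect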
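Deubiquitinase activity read as fluorescence (485/531 nm) after Ub-CHOP2 cleavage activates the enterokinase reporter on its substrate; USP2 core 10nM, Ub-CHOP2 and substrate 25nM each, 30min compound preincubation then 60min RT; data normalized to NEM, curves fitted.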
TrxR1 inh = qHTS Assay for Inhibitors of Mammalian Selenoprotein Thioredoxin Reductase 1 (TrxR1): qHTS | Thioredoxin reductase 1, cytoplasmic (Rattus norvegicus), O89049 | Potency, µM (series often up to 114 µM), for inactives: at the top dose activity change, negative = inhibition, most hits filed as inhibitors | actives 1% (n = 390,000) | recombinant rTrxR1, NADPH fluorescence consumption, selenite substrate; note: nearly all actives have a fitted effect of over 65% in size
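Rat TrxR1 (90 nM in the dispensed reagent) was pre-reduced with 400 uM NADPH for 5 min at room temperature, then incubated with compound for 15 min. After 400 uM selenite was added, NADPH fluorescence (Ex 340/Em 450 nm) was followed for 8 min.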
GALK inh = qHTS Assay for Inhibitors of Human Galactokinase (GALK). P51570. Purified GALK, Kinase-Glo residual ATP luminescence. Potency, µM (titrated, usually from 57.5 µM), for the others: at the highest dose activity change, negative = inhibition, actives largely listed as inhibitors. actives 0.007% (n = 270,000)
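Kinase-Glo Plus luminescence measured ATP left after a 1 h room-temperature reaction. The reaction used 5 nM GALK, 100 uM galactose and 35 uM ATP at pH 8.0 (20 mM HEPES, 5 mM MgCl2, 60 mM NaCl, 1 mM DTT, 0.01% BSA).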
Eya2 phos inh = qHTS Assay for Inhibitors of the Phosphatase Activity of Eya2; Protein phosphatase EYA2 (Homo sapiens), O00167; recombinant Eya2, OMFP fluorescence dephosphorylation (OMFP is methylfluorescein phosphate); Potency, µM (series often up to 76.9 µM), for inactives: at the top dose activity, negative = inhibition, hits mostly inhibitors; actives 0.006% (n = 330,000); AID 488837, 2010
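Eya2 (0.2 uM) preincubated 10 min at ambient with compound, then OMFP substrate added at 50 uM; 10 min reaction in 50 mM HEPES pH 7.5, 50 mM NaCl, 5 uM MgCl2, 0.05% BSA, 1 mM DTT. Fluorescence read at Ex 485/Em 525 nm.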
RGS4 inhibitor = Inhibitors of Regulator of G Protein Signaling (RGS) 4: qHTS; Regulator of G-protein signaling 4 (Homo sapiens), P49798; Transcreener GDP fluorescence polarization, RGS4-accelerated GTP hydrolysis; Potency, µM (highest dose often 114 µM), for inactives: at the highest dose activity change, negative = inhibition, hits mostly inhibitors; actives 0.039% (n = 390,000); AID 504845, 2011; note: nearly all actives have a fitted effect of over 75% in size
Target sequence (P49798 whole entry, looked up): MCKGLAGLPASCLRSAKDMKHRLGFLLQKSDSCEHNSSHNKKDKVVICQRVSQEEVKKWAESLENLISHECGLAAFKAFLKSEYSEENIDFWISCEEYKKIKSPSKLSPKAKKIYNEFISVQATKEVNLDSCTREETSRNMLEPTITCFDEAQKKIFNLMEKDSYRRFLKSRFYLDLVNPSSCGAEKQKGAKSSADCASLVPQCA
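MLSMR compounds (23 nl, pin-transferred) preincubated 10 min at room temperature with a 500nM (2x) first reagent, then RGS4 at 900nM (2x) plus Transcreener GDP mix added; fluorescence polarization (620/688 nm) read before and after 90 min at 30 °C.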
* hit, by the source's call; i = inactive; ? = inconclusive; . = no result shown; [ ] = remark or other dose. Calls come from the whole dose curve; as a rule, active = well fitted curve in the direction sought with a large enough effect; inconclusive = small, poorly fitted or top-dose-only effect, or another doubt; inactive = no such curve, though single readings can be large; an effect the other way counts as inactive or inconclusive. Unless noted, % is set by controls: 0 for no effect and ±100 for the full control effect; potency is the fitted concentration of half-maximal effect.

SMILES	TrxR1 substrate	USP2a block	TrxR1 inh	GALK inh	Eya2 phos inh	RGS4 inhibitor
Cc1ccc(-c2nc(CS(=O)(=O)CC(=O)N3CC(C)CC(C)C3)c(C)o2)cc1 (stereo not drawn)	0%[57.1 µM]	-1%	4µM*	1%	-10%	-17%
Cc1ccc(OCCCCn2c(CCNC(=O)C3CCCCC3)nc3ccccc32)cc1	-5%	.	0%	.	.	18%
Cc1cccc(NC(=O)c2nc(S(C)(=O)=O)ncc2Cl)c1	11%[57.1 µM]	.	7.1µM*	.	.	?
O=c1oc2ccccc2c(N2CCCCC2)c1CN1CCCC1	4%	1%	5%	-2%	0%	19%
O=C(OCC(=O)c1cccs1)c1ccccc1	9%	-2%	11%	9%	-5%	8%
COc1ccc(OCC(=O)N/N=C\c2ccco2)cc1	-2%	0%	12%[57.1 µM]	0%	-6%	6%
O=C1C=CC(=O)N1c1ccc(OC(F)F)cc1	8%	2%	1.1µM*	.	13%	?
CC(C)(C)n1ncc2c(=O)n(Cc3ccccc3SC(F)(F)F)cnc21	-12%	.	-7%	.	.	.
O=C1/C(=C\c2ccco2)SC(=S)N1c1ccc(O)cc1	-1%	-10%	-1%	.	-4%	18%
COc1cccc(C(=O)NN2C(=O)C3C4C=CC(O4)C3C2=O)c1 (stereo not drawn)	-3%	0%	28µM*	-2%	-26%	13%
Cc1ccc(S(=O)(=O)CC(=O)c2ccccc2)cc1	-6%	3%	35µM*	2%	-1%	19%
CCOc1ccc(CCNC(=O)CS(=O)Cc2nc(-c3ccc(C)cc3)oc2C)cc1 (stereo not drawn)	-10%[57.1 µM]	-1%	-8%[57.1 µM]	1%	-11%	-10%[56.9 µM]
CS(=O)(=O)c1cc([N+](=O)[O-])c(Sc2nc3ccccc3[nH]2)c([N+](=O)[O-])c1	-7%	0%	1.3µM*	-1%	-4%	?
COc1cc2c(NC3CCN(C)CC3)nc(N3CCCN(C)CC3)nc2cc1OCC1CCCCN1 (stereo not drawn)	95%	.	?	.	.	.
O=C(NNc1ccccc1F)c1sccc1Cl	1%	.	5%	.	.	-27%
CCC(=O)Nc1cc(ON=C(C)C)cc([N+](=O)[O-])c1	-2%	1%	9%	.	4%	-38%
CCS(=O)(=O)c1ncc(Cl)c(C(=O)Nc2ccccc2)n1	-4%	.	2.5µM*	.	.	-51%
CCNC(=S)Nc1cc(OCC)c(NC(=O)c2ccco2)cc1OCC	-1%	-1%	12%	-2%	-11%	-40%
Cc1cc(Oc2ccc(Cl)cc2Cl)nc(C#N)n1	3%	.	-1%	.	.	.
COC(=O)C(=C/C(C)=C/c1cccnc1)C(=O)OC	-7%	-1%	56µM*	-2%	3%	-40%
COC(=O)Cc1c(C)c2ccc3c(c2oc1=O)CN(Cc1ccc(C)cc1)CO3	i	.	35µM*	.	.	2%
CCOc1ccccc1NC(=O)c1nc(S(=O)(=O)Cc2ccccc2)ncc1Cl	-4%	2%	7.9µM*	-1%	0%	?
CCCCN1CC[C@H]2C=CC[C@@H](C(=O)NCc3cccnc3)[C@H]2C1=O	9%	.	12%	.	.	.
O=C(Cc1cccc(F)c1)NO	6%	.	14%	.	.	.
CC(C)C(C(=O)O)N1C(=O)/C(=C/C=C/c2ccco2)SC1=S (stereo not drawn)	?	?	32µM*	-6%	1%	?
SMILES	TrxR1 substrate	USP2a block	TrxR1 inh	GALK inh	Eya2 phos inh	RGS4 inhibitor
CN1C(=O)/C(=N\OC(=O)c2ccccc2Cl)c2ccccc21	5%	0%	10µM*	-1%	5%	-33%
O=C(C[N+]1(CCO)CCOCC1)c1cccc2ccccc12	9%[0.0914 µM]	.	9%	.	.	.
O=S(=O)(c1ccc2c(c1)CCCC2)N1CCN(c2nc(-c3cccs3)nc3ccccc23)CC1	-2%	.	11%	.	.	12%
CC(C)(C)n1ncc2c(=O)n(Cc3ccc(F)cc3)cnc21	1%	.	28%[57.1 µM]	.	.	.
O=C1NC2CCCCC2C(=O)N1OS(=O)(=O)c1ccccc1 (stereo not drawn)	-2%[57.1 µM]	.	3.5µM*	.	.	?
CCc1ccc(-c2nc(CS(=O)CC(=O)O)c(C)o2)cc1 (stereo not drawn)	-12%	1%	3.5µM*	.	11%	3%[11.4 µM]
CC(C)CN(CC(C)C)c1ccc(/C=C/c2ccnc3ccccc23)cc1	8%[0.0914 µM]	.	9%	.	.	.
COc1cc(CN2CCN(C(=O)c3cccc4ccccc34)CC2)cc(OC)c1O	-1%	0%	50µM*	-3%	0%	-5%
CC(C)CCn1c(=O)c2ccccc2n2c(CCl)nnc12	13%[57.1 µM]	3%	22µM*	8%	8%	14%
Brc1ccc(-c2ccccc2)cc1	7%	1%	22%	.	1%	31%
CC(=O)Nc1cccc(NC(=S)Nc2cccc(Cl)c2Cl)c1	0%[57.1 µM]	-2%	32µM*	-2%	-8%	-11%
C=CCOc1ccc(C(c2c(O)nc(SC)[nH]c2=O)c2c(O)nc(SC)[nH]c2=O)cc1	8%	.	7.9µM*	.	.	?
Cc1ccccc1CS(=O)(=O)c1ncc(Cl)c(C(=O)Nc2nnc(C(C)C)s2)n1	2%	.	7.1µM*	.	.	-22%
CCOC(=O)N1CCN(C(=O)C2CCN(C(=O)c3ccccc3C)CC2)CC1	6%	.	2.5µM*	.	.	?
CCCS(=O)(=O)c1ncc(Cl)c(C(=O)N(Cc2ccccc2)Cc2ccco2)n1	12%[0.457 µM]	.	1.8µM*	.	.	?
CNC(=O)c1c(N)sc2c1CCCCC2	.	3%	.	1%	28%	.
O=[N+]([O-])c1ccccc1C1Nc2cccc3cccc(c23)N1	-4%	0%	79µM*	0%	1%	-61%
O=S(=O)(c1cccc(Br)c1)N1CCN(c2nc(-c3cccs3)nc3ccccc23)CC1	-2%	.	15%	.	.	28%
CCN(CC)C(=S)SCC(=O)c1ccccc1	-13%	0%	-8%	.	-13%	-35%
Cc1nc([N+](=O)[O-])c(N2CCN(Cc3ccccc3)CC2)n1Cc1ccccc1	-3%	-1%	-1%	1%	-7%	10%
CCCCCCCCCCCCCCCC(=O)NCC(COP(=O)([O-])OCC[N+](C)(C)C)OCC (stereo not drawn)	-3%[57.1 µM]	.	?	.	-3%	21µM*
